# From PubChem BioAssay (NCI)
# About 83,000 compounds went through this panel and 20% of them were active in at least one assay; those are over-represented in the sample as a whole.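 Testing used 96-well plates and a 48-hour single-concentration exposure. Example: -40 means 40% of the starting cells died.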 Values without a mark were called inactive. The source made the active and inactive calls. Rule for the calls: active = growth percent below 10; inactive = the rest.
# System: HL-60(TB) leukemia
# Assay: NCI-60 one-dose screen, 48 h (100 = growth as untreated, 0 = no growth, -100 = all killed)
# Conditions: 10 µM unless noted
row,SMILES,growth
1,CCN1CCN(c2cc(C(=O)Nc3nc4ccc(Oc5ccnc(C(=O)NC)c5)cc4s3)cc(C(F)(F)F)c2)CC1,18.7%
2,C/C(=N\NC(N)=O)c1c(O)sc(=O)[nH]c1=O,96.2%
3,COc1ccc(-c2c(C(N)=O)c(N)n(Cc3nc4ccccc4[nH]3)c(=O)c2C#N)c(OC)c1,106%
4,FC(F)(F)c1cc(Br)cc(-c2cc(-c3ccc4c(c3)OCCO4)[nH]n2)c1,6.8% (active)
5,NC(N)=Nc1ccc(Oc2cccc(Nc3ccc(Cl)c(C(F)(F)F)c3)c2)cc1,1.32% (active)
6,COc1cc(OC)c(/C=C/S(=O)(=O)Cc2ccc(OC)c(NC(=O)CCC(=O)NO)c2)c(OC)c1,-10.8% (active)
7,O=c1[nH]c(CCl)nc2c1cnn2-c1ccccc1,109%
8,CNC(=O)c1cc(-n2ccc3cc(NC(=O)Nc4ccc(N5CCN(C)CC5)c(C(F)(F)F)c4)ccc32)ccn1,65.8%
9,CCCCCc1ccc(S(=O)(=O)Nc2cccc(-c3csc(NCCN4CCN(C)CC4)n3)c2)cc1,0.22% (active)
10,Cc1ccc(-n2cc(/C=C/C(=O)c3ccc(S(C)(=O)=O)cc3)c(-c3ccc(S(C)(=O)=O)cc3)n2)cc1,69.4%
11,Cn1cc(-c2nnc(N)nc2-c2c[nH]c3ccc(F)cc23)c2cc(F)ccc21,61.7%
12,COc1ccc(/C=N/NC(=O)CSc2nc(-c3cnccn3)cc(-c3cccs3)c2C#N)cc1,93.8%
13,COc1ccc(/C=C/C(=O)c2cccc(NC(=O)CSc3nc4ccccc4c(=O)n3-c3ccccc3)c2)cc1OC,98.9%
